Assay outcomes deposited in PubChem BioAssay by National Center for Advancing Translational Sciences (NCATS).
HPGD inh: qHTS Assay for Inhibitors of HPGD (15-Hydroxyprostaglandin Dehydrogenase); Potency, µM, for the others: top-dose activity change, negative = inhibition, usual class: inhibitors; actives 4.3% (n = 150,000); AID 894, 2007; 15-hydroxyprostaglandin dehydrogenase [NAD(+)] (Homo sapiens), P15428; purified HPGD, NADH fluorescence kinetic, PGE2 substrate; note: potency is the fitted concentration of half-maximal effect
Target sequence (P15428 whole entry, looked up): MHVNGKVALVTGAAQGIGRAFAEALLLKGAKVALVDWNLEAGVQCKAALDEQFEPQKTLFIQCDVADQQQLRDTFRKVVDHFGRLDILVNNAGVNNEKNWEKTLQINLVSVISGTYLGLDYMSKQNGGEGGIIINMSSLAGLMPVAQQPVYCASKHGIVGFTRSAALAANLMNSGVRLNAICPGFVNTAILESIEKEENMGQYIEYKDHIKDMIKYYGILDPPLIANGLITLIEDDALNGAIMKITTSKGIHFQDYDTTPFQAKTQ
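20 nM HPGD preincubated 15 min at room temperature with compound in 50 mM Tris-HCl pH 8, 0.01% Tween 20. Started with 1 mM NAD+ and 30 uM prostaglandin E2; NADH fluorescence (360/450 nm) read 5 times over 30-s intervals, last minus first.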
ALDH1A1 inh: qHTS Assay for Inhibitors of Aldehyde Dehydrogenase 1 (ALDH1A1) | Purified ALDH1A1, NADH fluorescence, propionaldehyde substrate | Potency, µM (highest dose often 75.3 µM), inactives show at the top dose activity, negative = inhibition, hits mostly inhibitors | actives 7.3% (n = 220,000) | AID 1030, 2008;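 note: potency is the fitted concentration of half-maximal effect; plate controls were no enzyme wells and a reference inhibitor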
PNC inhibitor: High Content Assay for Compounds that inhibit the Assembly of the Perinucleolar Compartment; PC3M PTB-GFP, PNC prevalence imaging, 16 h; hits give low values; activity change (PNC), negative = inhibition, % at 10 µM; actives 3.1% (n = 140,000); AID 2417, 2010;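 active = readout at or below -70, meaning at least 70% loss of cells showing the perinucleolar compartment, a nuclear body marking cancer cells; inconclusive = readout between -30 and a set limit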;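 note: plate controls were DMSO wells for no effect and camptothecin positive control wells for full effect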
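Read-out is percentage of cells bearing a perinucleolar compartment, from automated 20x imaging of fixed, Hoechst-stained PC3M PTB-GFP cells. Cells were seeded 4 h, then exposed 16 h to compound (23 nl of library stock) in duplicate plates.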
* = called active by the depositor; [ ] = remark or other dose. Hits are enriched below; roughly 11% of the tested compounds scored in any of these assays. Unless noted, calls come from the whole dose curve; as a rule, active = well fitted inhibition curve with a large enough effect (not every such curve was filed as active); inconclusive = small, poorly fitted or top-dose-only effect, or another doubt; inactive = no such curve, though single readings can be large or run the other way. Unless noted, % is set by controls: 0 for no effect and ±100 for the full control effect.

How did Cn1c(=O)c2c(nc(Cc3ccccc3)n2CC(=O)O)n(C)c1=O do in these assays?
HPGD inh: -5%; ALDH1A1 inh: 6%[13.5 µM]

How did O=C(NC(=S)Nc1ccccc1F)c1ccc(Br)o1 do in these assays?
ALDH1A1 inh: -9%

What do the screens show for `O=S(=O)(NCc1cc(-c2ccc(Cl)cc2)no1)c1ccccc1`?
HPGD inh: -3%; ALDH1A1 inh: 9%; PNC inhibitor: -11

What do the screens show for `CCN1C(=O)/C(=C\C=C2/C=CC=CN2CC)SC1=S`?
HPGD inh: -4%; ALDH1A1 inh: 25µM*; PNC inhibitor: inconclusive

Results for CCOC(=O)c1sc(NC(=O)CSc2nccc(C)n2)c(C#N)c1C ?
HPGD inh: -8%; ALDH1A1 inh: -1%; PNC inhibitor: inconclusive

What do the screens show for `COC(=O)[C@H](COC(C)(C)C)NC(=O)O[C@H]1C(=O)c2ccc(OC)cc2O[C@@H]1c1ccc2c(c1)OCO2`?
HPGD inh: -10%; ALDH1A1 inh: 6%

How did O=C(O)CSCC(=O)c1ccccc1 do in these assays?
HPGD inh: -24%; ALDH1A1 inh: 14µM*; PNC inhibitor: 6

Results for CC(C)(C)c1ccc(NC(=S)NCc2cccs2)cc1 ?
HPGD inh: -11%; ALDH1A1 inh: -1%; PNC inhibitor: -7

Results for CC(=O)Nc1cccc(NC(=O)CSc2ccc(C(F)(F)F)cc2[N+](=O)[O-])c1 ?
HPGD inh: inconclusive; ALDH1A1 inh: inconclusive; PNC inhibitor: -9

How did Cc1cc2cc(CN(Cc3ccc4c(c3)OCO4)C(=O)c3ccco3)c(=O)[nH]c2cc1C do in these assays?
HPGD inh: inconclusive; ALDH1A1 inh: inconclusive; PNC inhibitor: 37

What do the screens show for `O=C(Nc1cnn(Cc2ccc(F)cc2)c1)c1cc(-c2cccs2)on1`?
HPGD inh: -27%; ALDH1A1 inh: inconclusive; PNC inhibitor: inconclusive

What do the screens show for `O=C(c1ccc(COc2ccc(F)cc2)o1)n1cccn1`?
HPGD inh: -11%; ALDH1A1 inh: -2%; PNC inhibitor: 43

Results for COc1ccc(-c2ccccc2[C@H]2[C@@H]3C=CC[C@@H](C)[C@@H]3C(=O)N2Cc2ccccc2)cc1 ?
HPGD inh: -18%; ALDH1A1 inh: 1%

Results for COC(=O)[C@@H]1C[C@@]2(O)[C@H](O)[C@H](O)[C@H](O)C[C@H]2N1C/C=C/c1ccccc1 ?
HPGD inh: -7%; ALDH1A1 inh: 2%

How did Cn1nc(-c2ccc(N3CCOCC3)c(NS(=O)(=O)c3ccc(Cl)cc3)c2)c2ccccc2c1=O do in these assays?
HPGD inh: -9%; ALDH1A1 inh: -10%; PNC inhibitor: -11

Results for COc1ccc(C(=O)COC(=O)CCC(=O)c2cccs2)cc1 ?
ALDH1A1 inh: -2%

Results for C[C@@H]1CCC2[C@](C)(CO)[C@@H](O)CC[C@]2(C)[C@]12CCC(CO)(CCO)O2 (some centres undefined) ?
HPGD inh: -6%; ALDH1A1 inh: 8%

Results for COC(=O)/C(=C/c1c[nH]c2ccccc12)[N+](=O)[O-] ?
ALDH1A1 inh: inconclusive; PNC inhibitor: -27

How did O=C(Nc1ccc(Oc2ccccc2)cc1)C1CCN(c2c3c(nc4ncnn24)CCC3)CC1 do in these assays?
HPGD inh: -15%; ALDH1A1 inh: inconclusive; PNC inhibitor: 67

What do the screens show for `CCOC(=O)c1[nH]c(C)c(C(=O)N2CCN(C(=O)c3ccco3)CC2)c1C`?
HPGD inh: -7%; ALDH1A1 inh: -5%; PNC inhibitor: -100*

What do the screens show for `CCOC(=O)c1ccc(NC(=O)CC2OCCN(CC)C2=O)cc1` (centres undefined)?
HPGD inh: -5%; ALDH1A1 inh: 1.8µM*; PNC inhibitor: -25

What do the screens show for `Nc1c(S(=O)(=O)c2cccs2)c2nc3ccccc3nc2n1/N=C/c1cccc(O)c1`?
HPGD inh: inconclusive; ALDH1A1 inh: inconclusive; PNC inhibitor: 30

What do the screens show for `CCCCC/C=C\C\C=C/C=C/C=C/[C@@H](SCC(N)C(=O)NCC(=O)O)[C@@H](O)CCCC(=O)O` (some centres undefined)?
HPGD inh: -4%; ALDH1A1 inh: 12%

Results for CN(C)CCNC(=O)C12CC3(C)CC(C)(CC(C)(C3)C1)C2 ?
HPGD inh: 2%; ALDH1A1 inh: 4%; PNC inhibitor: 32

Results for Cc1ccc(N(Cc2ccccc2)Cc2ccccc2)cc1 ?
HPGD inh: -5%; ALDH1A1 inh: 9%[13.5 µM]

How did Cn1cccc1CC(=O)N/N=C/c1cccc2ccccc12 do in these assays?
HPGD inh: 16µM*; ALDH1A1 inh: inconclusive; PNC inhibitor: -14

How did COc1ccccc1NS(=O)(=O)c1cccc(C(=O)NN=C2CCCC2)c1 do in these assays?
ALDH1A1 inh: 13µM*

How did CN(C)C(=O)c1ccc(-c2nccc(NCc3cccnc3)n2)cc1 do in these assays?
HPGD inh: 14µM*; ALDH1A1 inh: 2%

Results for Cc1ccc2cc(C#N)c(NCCCNC(=O)C3CCCO3)nc2c1 (centres undefined) ?
HPGD inh: inconclusive; ALDH1A1 inh: inconclusive; PNC inhibitor: 17

What do the screens show for `O=C(CS(=O)(=O)c1cn(Cc2ccc(F)cc2)c2ccccc12)N1CCCCC1`?
HPGD inh: -22%; ALDH1A1 inh: inconclusive; PNC inhibitor: -100*

Results for O=C(CSc1ncnc2ccccc12)NCc1ccco1 ?
HPGD inh: 16µM*; ALDH1A1 inh: 22%; PNC inhibitor: -26

What do the screens show for `Clc1ncnc2scc(C3COc4ccccc4O3)c12` (centres undefined)?
HPGD inh: 28µM*; ALDH1A1 inh: 18µM*; PNC inhibitor: -17

How did O=C(N/N=C/C1CC2CCC1C2)c1ccc2c(c1)OCO2 (centres undefined) do in these assays?
HPGD inh: -12%; ALDH1A1 inh: -14%; PNC inhibitor: -21

Results for CC1CCCCC1NC(=O)c1cncc(Br)c1 (centres undefined) ?
HPGD inh: -2%; ALDH1A1 inh: -6%; PNC inhibitor: -81*

How did O=C(C(Cc1ccccc1)n1cccc1)N1CCCCCC1 (centres undefined) do in these assays?
HPGD inh: 28µM*; ALDH1A1 inh: -2%; PNC inhibitor: -17

What do the screens show for `O=[N+]([O-])c1cccnc1N1CCN(c2ccc(F)cc2)CC1`?
ALDH1A1 inh: -12%

How did CCCCCCCSc1nnc(-c2ccccc2N)c(=O)[nH]1 do in these assays?
ALDH1A1 inh: -10%

Results for COc1ccc2c3c(cccc13)C(=O)N(O)C2=O ?
HPGD inh: -15%; ALDH1A1 inh: inconclusive; PNC inhibitor: -3

Results for CCOC(=O)c1[nH]ncc1CN1CCCC(C(=O)c2ccc(SC)cc2)C1 (centres undefined) ?
ALDH1A1 inh: 35µM*

Results for CCOc1nc(Nc2ccc(OC)c(Cl)c2)nc(OCC)n1 ?
HPGD inh: -8%; ALDH1A1 inh: -5%; PNC inhibitor: -19

How did CCCNC(=O)CN(c1cccc(F)c1)S(C)(=O)=O do in these assays?
HPGD inh: -2%; ALDH1A1 inh: 4%; PNC inhibitor: 41
